# Columns and labels:
# Test in all cases: SPOT peptide array binding signal intensity (averaged, normalized) (arbitrary units (background-subtracted, floor 0; scale differs between SH3 domains)); higher = stronger binding of the SH3 domain to the peptide
# CaNbp2 = molecular target: CaNbp2
# Procedure, shortened: (§1)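 GST-fused SH3 domains, from four yeast species, were produced in E. coli BL21(DE3) and captured on glutathione Sepharose. Membranes of cellulose carrying synthetic 15-mer peptides, in which cysteines had been replaced by serines, were exposed to each domain at 10 μg/ml overnight at 4°C in TBS-based blocking buffer. After anti-GST antibody, an HRP anti-mouse secondary and luminol, spots were imaged and quantified using Genespotter. Binding signal is normalized and background-subtracted spot intensity, averaged over replicates, in arbitrary units that differ between domains.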
# CaRvs167 = molecular target: CaRvs167
# Procedure, shortened: as §1
# CaRvs167-3 = molecular target: CaRvs167-3
# Procedure, shortened: as §1
# CaSho1 = molecular target: CaSho1
# Procedure, shortened: as §1
# CaSla1-D1-D2 = molecular target: CaSla1-D1-D2
# Procedure, shortened: as §1
# CaSla1-D3 = molecular target: CaSla1-D3
# Procedure, shortened: as §1
# ScAbp1 = molecular target: ScAbp1
# Procedure, shortened: as §1
# ScBbc1 = molecular target: ScBbc1
# Procedure, shortened: as §1
# ScBem1-D1 = molecular target: ScBem1-D1
# Procedure, shortened: as §1
# ScBzz1-D1 = molecular target: ScBzz1-D1
# Procedure, shortened: as §1
# ScBzz1-D2 = molecular target: ScBzz1-D2
# Procedure, shortened: as §1
# ScCyk3 = molecular target: ScCyk3
# Procedure, shortened: as §1
# ScFus1 = molecular target: ScFus1
# Procedure, shortened: as §1
# ScHof1 = molecular target: ScHof1
# Procedure, shortened: as §1
# ScHse1 = molecular target: ScHse1
# Procedure, shortened: as §1
# ScLsb1 = molecular target: ScLsb1
# Procedure, shortened: as §1
# ScLsb2 = molecular target: ScLsb2
# Procedure, shortened: as §1
# ScLsb3 = molecular target: ScLsb3
# Procedure, shortened: as §1
# ScLsb4 = molecular target: ScLsb4
# Procedure, shortened: as §1
# ScMyo3 = molecular target: ScMyo3
# Procedure, shortened: as §1
# ScMyo5 = molecular target: ScMyo5
# Procedure, shortened: as §1
# ScNbp2 = molecular target: ScNbp2
# Procedure, shortened: as §1
# ScPex13 = molecular target: ScPex13
# Procedure, shortened: as §1
# ScRvs167 = molecular target: ScRvs167
# Procedure, shortened: as §1
# ScSho1 = molecular target: ScSho1
# Procedure, shortened: as §1
# ScSla1-D1-D2 = molecular target: ScSla1-D1-D2
# Procedure, shortened: as §1
# ScSla1-D3 = molecular target: ScSla1-D3
# Procedure, shortened: as §1
# SpAbp1-D1 = molecular target: SpAbp1-D1
# Procedure, shortened: as §1
# SpBbc1 = molecular target: SpBbc1
# Procedure, shortened: as §1
# SpBzz1-D1 = molecular target: SpBzz1-D1
# Procedure, shortened: as §1
# SpBzz1-D2 = molecular target: SpBzz1-D2
# Procedure, shortened: as §1
# SpCyk3 = molecular target: SpCyk3
# Procedure, shortened: as §1
# SpHof1 = molecular target: SpHof1
# Procedure, shortened: as §1
# SpHof1-2 = molecular target: SpHof1-2
# Procedure, shortened: as §1
# SpHof1-3 = molecular target: SpHof1-3
# Procedure, shortened: as §1
# SpHse1 = molecular target: SpHse1
# Procedure, shortened: as §1
# SpLsb1 = molecular target: SpLsb1
# Procedure, shortened: as §1
# SpLsb4 = molecular target: SpLsb4
# Procedure, shortened: as §1
# SpMyo1 = molecular target: SpMyo1
# Procedure, shortened: as §1
# SpNbp2 = molecular target: SpNbp2
# Procedure, shortened: as §1
# SpPex13 = molecular target: SpPex13
# Procedure, shortened: as §1
# SpRvs167 = molecular target: SpRvs167
# Procedure, shortened: as §1
# SpSla1-D1-D2 = molecular target: SpSla1-D1-D2
# Procedure, shortened: as §1
# SpSla1-D3 = molecular target: SpSla1-D3
# Procedure, shortened: as §1
# AgAbp1 = molecular target: AgAbp1
# Procedure, shortened: as §1
# AgBbc1 = molecular target: AgBbc1
# Procedure, shortened: as §1
# AgBem1-D1 = molecular target: AgBem1-D1
# Procedure, shortened: as §1
# AgBzz1-D1 = molecular target: AgBzz1-D1
# Procedure, shortened: as §1
# AgBzz1-D2 = molecular target: AgBzz1-D2
# Procedure, shortened: as §1
# AgCyk3 = molecular target: AgCyk3
# Procedure, shortened: as §1
# AgFus1 = molecular target: AgFus1
# Procedure, shortened: as §1
# AgHof1 = molecular target: AgHof1
# Procedure, shortened: as §1
# AgHse1 = molecular target: AgHse1
# Procedure, shortened: as §1
# AgLsb1 = molecular target: AgLsb1
# Procedure, shortened: as §1
# AgLsb4 = molecular target: AgLsb4
# Procedure, shortened: as §1
# AgMyo5 = molecular target: AgMyo5
# Procedure, shortened: as §1
# AgNbp2 = molecular target: AgNbp2
# Procedure, shortened: as §1
# AgRvs167 = molecular target: AgRvs167
# Procedure, shortened: as §1
# AgSho1 = molecular target: AgSho1
# Procedure, shortened: as §1
# AgSla1-D1-D2 = molecular target: AgSla1-D1-D2
# Procedure, shortened: as §1
# AgSla1-D3 = molecular target: AgSla1-D3
# Procedure, shortened: as §1
# CaAbp1-D1 = molecular target: CaAbp1-D1
# Procedure, shortened: as §1
# CaAbp1-D2 = molecular target: CaAbp1-D2
# Procedure, shortened: as §1
# CaBbc1 = molecular target: CaBbc1
# Procedure, shortened: as §1
# CaBem1-D1 = molecular target: CaBem1-D1
# Procedure, shortened: as §1
# CaBzz1-D1 = molecular target: CaBzz1-D1
# Procedure, shortened: as §1
# CaBzz1-D2 = molecular target: CaBzz1-D2
# Procedure, shortened: as §1
# CaCyk3 = molecular target: CaCyk3
# Procedure, shortened: as §1
# CaFus1 = molecular target: CaFus1
# Procedure, shortened: as §1
# CaHof1 = molecular target: CaHof1
# Procedure, shortened: as §1
# CaHse1 = molecular target: CaHse1
# Procedure, shortened: as §1
# CaLsb1 = molecular target: CaLsb1
# Procedure, shortened: as §1
# CaLsb4 = molecular target: CaLsb4
# Procedure, shortened: as §1
# CaMyo5 = molecular target: CaMyo5
# Procedure, shortened: as §1
binder,measurement,setting,value
GKFIPSRPAPKPPSS,SPOT peptide array binding signal intensity,CaNbp2,3600
same,SPOT peptide array binding signal intensity,CaRvs167,26.2
same,SPOT peptide array binding signal intensity,CaRvs167-3,3.25
same,SPOT peptide array binding signal intensity,CaSho1,36
same,SPOT peptide array binding signal intensity,CaSla1-D1-D2,684
same,SPOT peptide array binding signal intensity,CaSla1-D3,14.5
same,SPOT peptide array binding signal intensity,ScAbp1,127
same,SPOT peptide array binding signal intensity,ScBbc1,552
same,SPOT peptide array binding signal intensity,ScBem1-D1,1
same,SPOT peptide array binding signal intensity,ScBzz1-D1,39
same,SPOT peptide array binding signal intensity,ScBzz1-D2,25
same,SPOT peptide array binding signal intensity,ScCyk3,2
same,SPOT peptide array binding signal intensity,ScFus1,≤ 0
same,SPOT peptide array binding signal intensity,ScHof1,8.25
same,SPOT peptide array binding signal intensity,ScHse1,74
same,SPOT peptide array binding signal intensity,ScLsb1,175
same,SPOT peptide array binding signal intensity,ScLsb2,161
same,SPOT peptide array binding signal intensity,ScLsb3,508
same,SPOT peptide array binding signal intensity,ScLsb4,13.5
same,SPOT peptide array binding signal intensity,ScMyo3,3530
same,SPOT peptide array binding signal intensity,ScMyo5,3480
same,SPOT peptide array binding signal intensity,ScNbp2,5410
same,SPOT peptide array binding signal intensity,ScPex13,1460
same,SPOT peptide array binding signal intensity,ScRvs167,274
same,SPOT peptide array binding signal intensity,ScSho1,66.5
same,SPOT peptide array binding signal intensity,ScSla1-D1-D2,652
same,SPOT peptide array binding signal intensity,ScSla1-D3,156
same,SPOT peptide array binding signal intensity,SpAbp1-D1,187
same,SPOT peptide array binding signal intensity,SpBbc1,46.5
same,SPOT peptide array binding signal intensity,SpBzz1-D1,735
same,SPOT peptide array binding signal intensity,SpBzz1-D2,9.5
same,SPOT peptide array binding signal intensity,SpCyk3,5
same,SPOT peptide array binding signal intensity,SpHof1,77.5
same,SPOT peptide array binding signal intensity,SpHof1-2,33
same,SPOT peptide array binding signal intensity,SpHof1-3,94.8
same,SPOT peptide array binding signal intensity,SpHse1,180
same,SPOT peptide array binding signal intensity,SpLsb1,98.8
same,SPOT peptide array binding signal intensity,SpLsb4,600
same,SPOT peptide array binding signal intensity,SpMyo1,2900
same,SPOT peptide array binding signal intensity,SpNbp2,850
same,SPOT peptide array binding signal intensity,SpPex13,22
same,SPOT peptide array binding signal intensity,SpRvs167,90
same,SPOT peptide array binding signal intensity,SpSla1-D1-D2,≤ 0
same,SPOT peptide array binding signal intensity,SpSla1-D3,3.5
QPQRTAPKPPISAPR,SPOT peptide array binding signal intensity,AgAbp1,2
same,SPOT peptide array binding signal intensity,AgBbc1,170
same,SPOT peptide array binding signal intensity,AgBem1-D1,128
same,SPOT peptide array binding signal intensity,AgBzz1-D1,51
same,SPOT peptide array binding signal intensity,AgBzz1-D2,28
same,SPOT peptide array binding signal intensity,AgCyk3,1
same,SPOT peptide array binding signal intensity,AgFus1,11
same,SPOT peptide array binding signal intensity,AgHof1,4.75
same,SPOT peptide array binding signal intensity,AgHse1,14
same,SPOT peptide array binding signal intensity,AgLsb1,0.5
same,SPOT peptide array binding signal intensity,AgLsb4,≤ 0
same,SPOT peptide array binding signal intensity,AgMyo5,327
same,SPOT peptide array binding signal intensity,AgNbp2,1510
same,SPOT peptide array binding signal intensity,AgRvs167,1
same,SPOT peptide array binding signal intensity,AgSho1,4
same,SPOT peptide array binding signal intensity,AgSla1-D1-D2,≤ 0
same,SPOT peptide array binding signal intensity,AgSla1-D3,≤ 0
same,SPOT peptide array binding signal intensity,CaAbp1-D1,≤ 0
same,SPOT peptide array binding signal intensity,CaAbp1-D2,5
same,SPOT peptide array binding signal intensity,CaBbc1,693
same,SPOT peptide array binding signal intensity,CaBem1-D1,73
same,SPOT peptide array binding signal intensity,CaBzz1-D1,1260
same,SPOT peptide array binding signal intensity,CaBzz1-D2,420
same,SPOT peptide array binding signal intensity,CaCyk3,0.5
same,SPOT peptide array binding signal intensity,CaFus1,≤ 0
same,SPOT peptide array binding signal intensity,CaHof1,0.5
same,SPOT peptide array binding signal intensity,CaHse1,≤ 0
same,SPOT peptide array binding signal intensity,CaLsb1,0.5
same,SPOT peptide array binding signal intensity,CaLsb4,≤ 0
same,SPOT peptide array binding signal intensity,CaMyo5,7.5
same,SPOT peptide array binding signal intensity,CaNbp2,1340
same,SPOT peptide array binding signal intensity,CaRvs167,≤ 0
same,SPOT peptide array binding signal intensity,CaRvs167-3,1
same,SPOT peptide array binding signal intensity,CaSho1,14
same,SPOT peptide array binding signal intensity,CaSla1-D1-D2,291
same,SPOT peptide array binding signal intensity,CaSla1-D3,0.5
same,SPOT peptide array binding signal intensity,ScAbp1,8
same,SPOT peptide array binding signal intensity,ScBbc1,268
same,SPOT peptide array binding signal intensity,ScBem1-D1,≤ 0
same,SPOT peptide array binding signal intensity,ScBzz1-D1,4
same,SPOT peptide array binding signal intensity,ScBzz1-D2,15.5
same,SPOT peptide array binding signal intensity,ScCyk3,≤ 0
same,SPOT peptide array binding signal intensity,ScFus1,≤ 0
same,SPOT peptide array binding signal intensity,ScHof1,≤ 0
same,SPOT peptide array binding signal intensity,ScHse1,≤ 0
same,SPOT peptide array binding signal intensity,ScLsb1,≤ 0
same,SPOT peptide array binding signal intensity,ScLsb2,≤ 0
same,SPOT peptide array binding signal intensity,ScLsb3,58
same,SPOT peptide array binding signal intensity,ScLsb4,≤ 0
same,SPOT peptide array binding signal intensity,ScMyo3,699
same,SPOT peptide array binding signal intensity,ScMyo5,613
same,SPOT peptide array binding signal intensity,ScNbp2,2700
same,SPOT peptide array binding signal intensity,ScPex13,131
same,SPOT peptide array binding signal intensity,ScRvs167,≤ 0
same,SPOT peptide array binding signal intensity,ScSho1,6
same,SPOT peptide array binding signal intensity,ScSla1-D1-D2,1730
same,SPOT peptide array binding signal intensity,ScSla1-D3,25.5
same,SPOT peptide array binding signal intensity,SpAbp1-D1,2.5
same,SPOT peptide array binding signal intensity,SpBbc1,10
same,SPOT peptide array binding signal intensity,SpBzz1-D1,260
same,SPOT peptide array binding signal intensity,SpBzz1-D2,14.5
same,SPOT peptide array binding signal intensity,SpCyk3,0.5
same,SPOT peptide array binding signal intensity,SpHof1,≤ 0
same,SPOT peptide array binding signal intensity,SpHof1-2,7.5
same,SPOT peptide array binding signal intensity,SpHof1-3,≤ 0
same,SPOT peptide array binding signal intensity,SpHse1,≤ 0
same,SPOT peptide array binding signal intensity,SpLsb1,≤ 0
same,SPOT peptide array binding signal intensity,SpLsb4,27.5
same,SPOT peptide array binding signal intensity,SpMyo1,2550
same,SPOT peptide array binding signal intensity,SpNbp2,22.5
same,SPOT peptide array binding signal intensity,SpPex13,1
same,SPOT peptide array binding signal intensity,SpRvs167,2.33
same,SPOT peptide array binding signal intensity,SpSla1-D1-D2,≤ 0
same,SPOT peptide array binding signal intensity,SpSla1-D3,≤ 0
